Reference: PubChem BioAssay (NCATS)
Records with an inconclusive call do not appear. Where a call stands in place of a potency, no number is given. Active and inactive are the calls of the source. Calls follow the shape of the dose curve; as a rule, active = well fitted curve in the direction sought with a large enough effect; inconclusive = small, poorly fitted or top-dose-only effect, or another doubt; inactive = no such curve, though single readings can be large; an effect the other way counts as inactive or inconclusive.

System: Zika virus NS2B-NS3 protease (linked construct)
Assay: 384 well plate NINDS Rhodamine confirmatory qHTS for Zika virus inhibitors (AID 1347164);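 also: fluorescence from protease cleavage of Ac-LKRR-rhodamine 110 substrate; nearly all actives have a fitted effect of over 65% in size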; also: potency is read from the fitted curve at half-maximal effect
Conditions: rhodamine-110 peptide substrate fluorescence; series mostly up to 100 µM
Procedure, shortened: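 Fluorescence read at ex 485 nm/em 538 nm, 25 min after adding 10 microM Ac-LKRR-Rd substrate at room temperature in the dark; signal normalized to no-enzyme and no-inhibitor controls. Enzyme final 5, 30 or 60 nM; compounds, ~15 min preincubation.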
For `CN(C)[C@@H]1C(=O)C(C(=O)NCN2CCCC2)=C(O)[C@@]2(O)C(=O)C3=C(O)c4c(O)cccc4[C@@](C)(O)C3C[C@@H]12` (stereo not given in full), the Potency was 44.7 µM (active). With `O=C(c1cc(O)c(O)c([N+](=O)[O-])c1)c1ccccc1F` the Potency was 0.398 µM (active). With `O=C(NOCC1CC1)c1cc(Br)c(F)c(F)c1Nc1ccc(I)cc1Cl` the Potency was 31.6 µM (active). In the case of `COc1ccc(Br)cc1S(=O)(=O)NC(=O)/C=C/c1ccccc1Cc1ccc2ccccc2c1`, the Potency was “inactive”. With `O=C1NC(=O)/C(=C/c2ccc(-c3ccc(F)cc3O)o2)S1` the Potency was 20 µM (active).

Molecular target: Lysine-specific demethylase 5B (Homo sapiens) (UniProt Q9UGL1)
Sequence (Q9UGL1 whole entry, looked up): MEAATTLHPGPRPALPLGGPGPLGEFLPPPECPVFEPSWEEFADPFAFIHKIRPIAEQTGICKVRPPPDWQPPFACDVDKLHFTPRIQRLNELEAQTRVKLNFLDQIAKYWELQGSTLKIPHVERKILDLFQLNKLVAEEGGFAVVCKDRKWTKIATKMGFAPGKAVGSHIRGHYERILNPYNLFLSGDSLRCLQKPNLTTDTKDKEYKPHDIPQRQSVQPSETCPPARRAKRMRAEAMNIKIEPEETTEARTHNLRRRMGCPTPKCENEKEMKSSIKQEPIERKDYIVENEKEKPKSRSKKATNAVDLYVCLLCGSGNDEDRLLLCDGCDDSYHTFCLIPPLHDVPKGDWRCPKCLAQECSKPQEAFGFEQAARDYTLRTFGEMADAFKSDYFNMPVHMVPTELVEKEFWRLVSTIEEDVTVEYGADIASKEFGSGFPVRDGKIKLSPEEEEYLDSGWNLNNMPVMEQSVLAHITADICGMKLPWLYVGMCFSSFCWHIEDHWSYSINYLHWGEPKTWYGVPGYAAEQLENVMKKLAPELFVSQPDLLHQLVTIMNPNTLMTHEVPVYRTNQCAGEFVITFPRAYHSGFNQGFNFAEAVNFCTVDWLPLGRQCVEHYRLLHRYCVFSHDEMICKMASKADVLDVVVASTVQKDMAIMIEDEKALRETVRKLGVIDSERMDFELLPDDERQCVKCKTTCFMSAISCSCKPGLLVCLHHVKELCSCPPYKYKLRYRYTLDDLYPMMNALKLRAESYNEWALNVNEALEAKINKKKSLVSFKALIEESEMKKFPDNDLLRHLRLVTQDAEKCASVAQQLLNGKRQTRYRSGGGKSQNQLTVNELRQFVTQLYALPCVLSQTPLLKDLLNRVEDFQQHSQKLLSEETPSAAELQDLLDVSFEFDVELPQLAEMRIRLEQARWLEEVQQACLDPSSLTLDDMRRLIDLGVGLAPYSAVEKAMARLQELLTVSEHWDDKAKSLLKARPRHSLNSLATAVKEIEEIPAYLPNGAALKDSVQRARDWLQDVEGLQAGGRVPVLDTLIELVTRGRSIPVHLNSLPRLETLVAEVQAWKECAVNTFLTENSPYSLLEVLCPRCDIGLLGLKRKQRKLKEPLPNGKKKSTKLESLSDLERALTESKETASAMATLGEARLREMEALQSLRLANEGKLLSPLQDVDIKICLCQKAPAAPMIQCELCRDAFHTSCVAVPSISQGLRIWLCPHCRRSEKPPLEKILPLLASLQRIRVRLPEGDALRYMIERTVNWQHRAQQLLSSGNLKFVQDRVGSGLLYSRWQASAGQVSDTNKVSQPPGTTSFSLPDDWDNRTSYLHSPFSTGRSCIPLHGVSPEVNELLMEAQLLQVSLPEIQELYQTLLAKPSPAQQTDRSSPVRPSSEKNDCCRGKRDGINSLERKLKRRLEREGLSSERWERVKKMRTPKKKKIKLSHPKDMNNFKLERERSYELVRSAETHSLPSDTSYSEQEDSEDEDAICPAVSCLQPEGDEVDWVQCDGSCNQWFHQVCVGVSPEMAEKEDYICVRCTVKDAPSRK
Assay: Optimization screen for KDM5B Histone Demethylases FDH coupled qHTS against the LOPAC library (AID 1347166)
Conditions: KDM5B demethylation, FDH-coupled NADH fluorescence (FDH is formaldehyde dehydrogenase); series mostly up to 57.5 µM
Procedure, shortened: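 KDM5BDeltaAP (200nM final) preincubated 10 min with compound, then 12.5uM H3K4Me3, 25uM a-ketoglutarate, ascorbate, Fe(II), NAD+ and FDH added; 50mM HEPES pH 7.5, 0.01% Tween-20. NADH fluorescence (340/450 nm) change over 30 min, room temperature.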
For `CN(C)c1nc2c(Br)c(Br)c(Br)c(Br)c2[nH]1`, the outcome was “inactive”. With `Cc1ccc(O)c(N=Nc2ccccc2)n1` the outcome was “inactive”. In the case of `O=C(O)c1cc(=O)c2c(Cl)cc(Cl)cc2[nH]1`, the outcome was “inactive”. For `CN(C)CCC(c1ccc(Cl)cc1)c1ccccn1` (stereo not given), the outcome was “inactive”. In the case of `CCCCCCCCCCCCCCCC(=O)OC(CC(=O)O)C[N+](C)(C)C` (stereo not given), the outcome was “inactive”. With `CNc1ncnc2c1ncn2[C@@H]1O[C@H](CO)[C@@H](O)[C@H]1O` the outcome was “inactive”. With `O=S(=O)(c1cccc2c(I)cccc12)N1CCCNCC1` the outcome was “inactive”. With `CC(C)(C=O)Cc1cc(C(C)(C)C)c(O)c(C(C)(C)C)c1` the outcome was “inactive”. With `O=C(O)c1cc([N+](=O)[O-])ccc1NCCCc1ccccc1` the outcome was “inactive”. With `C[N+](C)(C)CC(=O)[O-]` the outcome was “inactive”. In the case of `NCCCCCCCCCCN`, the outcome was “inactive”. In the case of `C[C@@H](CN1CCC(Cc2ccccc2)CC1)[C@@H](O)c1ccc(O)cc1`, the outcome was “inactive”. With `OC[C@H]1O[C@@H](n2cnc3c(NC4CCCC4)ncnc32)[C@H](O)[C@@H]1O` the outcome was “inactive”. For `OC[C@H]1O[C@@H](n2cnc3c(Nc4ccccc4)ncnc32)[C@H](O)[C@@H]1O`, the outcome was “inactive”. In the case of `CNC(=O)[C@H]1O[C@@H](n2cnc3c(NCc4ccc(N)cc4)ncnc32)[C@H](O)[C@@H]1O`, the outcome was “inactive”. In the case of `COc1ccccc1N1CCN(CCCCNS(=O)(=O)c2cccc3c(N(C)C)cccc23)CC1`, the outcome was “inactive”. For `Cc1cc2c(cc1Cl)N(C(=O)Nc1ccc(Oc3cccnc3C)nc1)CC2`, the outcome was “inactive”. In the case of `NC[C@H]1O[C@@H](n2cnc3c(N)ncnc32)[C@H](O)[C@@H]1O`, the outcome was “inactive”. For `CCCCN1CCC(n2c(=O)[nH]c3ccccc32)CC1`, the outcome was “inactive”. For `NC(=O)C1=CN(C2OC(COP(=O)(O)OP(=O)(O)OC[C@H]3O[C@@H](n4cnc5c(N)ncnc54)[C@H](OP(=O)(O)O)[C@@H]3O)C(O)C2O)C=CC1` (stereo not given in full), the outcome was “inactive”. In the case of `CC(C)NCC(O)COc1cccc2ccccc12` (stereo not given), the outcome was “inactive”. For `Ic1ccc(N2CCN(Cc3c[nH]c4ncccc34)CC2)cc1`, the outcome was “inactive”. With `N=c1ccn2c(n1)O[C@H]1[C@H](O)[C@@H](CO)O[C@H]12` the outcome was “inactive”. In the case of `COc1ccccc1CNCCCCCCNCCCCCCCCNCCCCCCNCc1ccccc1OC`, the outcome was “inactive”. With `COc1ccc2c(c1)CCC1C2CC[C@@]2(C)C1CC[C@@H]2NCCCCCCN1C(=O)CCC1=O` (stereo not given in full) the outcome was “inactive”. In the case of `N#C/C(=C\c1ccc(-c2cc(Cl)ccc2Cl)o1)C(=O)Nc1cccc2ncccc12`, the outcome was “inactive”. With `Nc1nc(SCc2ccc([N+](=O)[O-])cc2)c2ncn([C@@H]3O[C@H](CO)[C@@H](O)[C@H]3O)c2n1` the outcome was “inactive”. In the case of `O=C(c1ccc(Cl)cc1)N1CCN(c2ccc([N+](=O)[O-])c3ncccc23)CC1`, the outcome was “inactive”. With `CNC(=O)[C@H]1O[C@@H](n2cnc3c(NCc4cccc(I)c4)ncnc32)[C@H](O)[C@@H]1O` the outcome was “inactive”. With `NS(=O)(=O)C#Cc1ccccc1` the outcome was “inactive”. With `COc1cccc(C(=O)NCCN2CCN(c3ccc(Cl)cc3)CC2)c1` the outcome was “inactive”. With `O=C(O)/C=C/C(O)c1ccc(Cl)cc1` (stereo not given) the outcome was “inactive”.

System: not listed separately
Assay: HepG2 cells viability qHTS for Zika virus inhibitors (AID 1347168)
Conditions: Zika counter-screen; series mostly up to 45.9 µM
Procedure, shortened: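 Counter-screen for cytotoxicity of hits from NS2B-NS3 protease qHTS. Overnight-attached cells (2.5 x 10^5 cells/mL, DMEM/4% FBS) were dosed in titration, incubated 24 to 48 hours, then assayed by CellTiter Glo.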
For `O=C(c1cc(O)c(O)c([N+](=O)[O-])c1)c1ccccc1F`, the outcome was “inactive”. In the case of `COc1ccc(Br)cc1S(=O)(=O)NC(=O)/C=C/c1ccccc1Cc1ccc2ccccc2c1`, the outcome was “inactive”. In the case of `O=C1NC(=O)/C(=C/c2ccc(-c3ccc(F)cc3O)o2)S1`, the outcome was “inactive”.
